Source: PubChem BioAssay AID1347420 (Sanford-Burnham Center for Chemical Genomics, 2020)
In all, about 1,300 compounds went through this assay and about 980 (75%) were called active. Another 4% or so got no clear call; they are omitted. Some of the results follow. Values without a mark were called inactive.

The compounds below were run against Sulfhydryl oxidase 1 (Homo sapiens) (UniProt O00391) (assay: inhibition of human sulfhydryl oxidase QSOX1 – biochemical, HyperBlu H2O2 luminescence, HTS, primary screen (AID 1347420; note: values above 100% were filed as inconclusive)). Settings: recombinant QSOX1, HyperBlu H2O2 luminescence; at 12.5 µM; hits give high values; active = any value above zero.
Sulfhydryl oxidase 1 (Homo sapiens), sequence (O00391 whole entry, looked up): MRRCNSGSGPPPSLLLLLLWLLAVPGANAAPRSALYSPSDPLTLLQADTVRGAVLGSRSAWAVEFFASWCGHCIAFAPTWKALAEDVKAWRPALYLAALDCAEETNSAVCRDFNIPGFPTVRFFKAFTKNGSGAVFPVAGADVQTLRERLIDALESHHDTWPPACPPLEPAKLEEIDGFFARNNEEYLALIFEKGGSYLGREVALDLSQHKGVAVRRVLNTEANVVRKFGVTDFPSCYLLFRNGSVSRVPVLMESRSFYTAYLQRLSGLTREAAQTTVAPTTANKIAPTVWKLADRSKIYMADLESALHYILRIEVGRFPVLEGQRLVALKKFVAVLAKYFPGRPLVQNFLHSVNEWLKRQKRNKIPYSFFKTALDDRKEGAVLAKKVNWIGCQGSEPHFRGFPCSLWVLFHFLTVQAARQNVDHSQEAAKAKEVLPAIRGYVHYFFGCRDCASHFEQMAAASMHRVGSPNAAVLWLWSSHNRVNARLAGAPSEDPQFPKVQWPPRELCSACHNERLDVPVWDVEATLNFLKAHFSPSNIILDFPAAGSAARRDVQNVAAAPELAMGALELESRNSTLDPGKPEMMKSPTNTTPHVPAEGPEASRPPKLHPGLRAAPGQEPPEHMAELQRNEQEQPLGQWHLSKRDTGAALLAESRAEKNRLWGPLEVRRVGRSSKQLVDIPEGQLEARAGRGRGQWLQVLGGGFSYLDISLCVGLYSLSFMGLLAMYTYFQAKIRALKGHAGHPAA
`O=C(O)c1cc(=O)c2ccccc2[nH]1` was tested, and the inhibition was -7.5%. With `Cc1ccccc1/C=C/C1=NCCN1` the inhibition was -1.6%. `CCCCOc1cc(CC2CNC(=O)N2)ccc1OC` (configuration not stated) was tested, and the inhibition was 2.2% (active). With `CCCCNc1c(C(=O)OCC)c(C)nc2c1cnn2CC` the inhibition was 12.7% (active). In the case of `CCCCCCCCCCCCCCCC(=O)NCCO`, the inhibition is reported as 8.6% (active). In the case of `CN=C(N)NCCC[C@H](N)C(=O)O`, the inhibition is reported as 1.3% (active). In the case of `COCCOC(=O)C1=C(C)NC(C)=C(C(=O)OC(C)C)C1c1cccc([N+](=O)[O-])c1` (configuration not stated), the inhibition is reported as 16.8% (active). With `CNCCC=C1c2ccccc2CCc2ccccc21` the inhibition was 0.1% (active). In the case of `Cc1ccccc1C(OCCN(C)C)c1ccccc1` (configuration not stated), the inhibition is reported as 2.5% (active). With `N[C@@H](Cc1ccc(O)c(O)c1)C(=O)O` the inhibition was 43.6% (active). Work on `CC12CC3CC(C)(C1)CC(N)(C3)C2` yielded an inhibition of -1.7%. `NCCS(=O)(=O)O` was tested, and the inhibition was 9.8% (active). For `O=C(c1ccc2c(c1)OCCO2)N1CCCCC1`, the inhibition was 5.6% (active). `CC/C(=C(\c1ccccc1)c1ccc(OCCN(C)C)cc1)c1ccccc1` showed an inhibition of -2.1%. For `CN(C(=O)CCCOc1ccc2[nH]c(=O)ccc2c1)C1CCCCC1`, the inhibition was 13.1% (active). With `CN(C)CCCN1c2ccccc2Sc2ccc(Cl)cc21` the inhibition was 98.2% (active). `COc1ccc(C2CNC(=O)C2)cc1OC1CCCC1` (configuration not stated) was tested, and the inhibition was 5.2% (active). In the case of `O=C1Cc2cc(CCN3CCN(c4nsc5ccccc45)CC3)c(Cl)cc2N1`, the inhibition is reported as -10.1%. `CC#CCOC(=O)c1c(C)nc2sc3c(c2c1N)CCC(O)C3` (configuration not stated) gave an inhibition of -4.2%. With `NC(=O)CC[C@H](N)C(=O)O` the inhibition was 1.7% (active). With `O=c1[nH]c(=O)c2nc3ccccc3nc2[nH]1` the inhibition was 3.9% (active). For `CC(C)(C)c1ccc(/C=C/C(=O)Nc2ccc3c(c2)OCCO3)cc1`, the inhibition was 17.7% (active). For `O=NN(CCCl)C(=O)NCCCl`, the inhibition was 10.3% (active). For `CN1CCc2cc(NC(=O)Nc3cccnc3)ccc21`, the inhibition was 16.5% (active). Work on `O=C(O)[C@@H]1C[C@H](C(=O)O)N1` yielded an inhibition of -18.8%. In the case of `Cn1cc(C2=C(c3ccc(Cl)cc3Cl)C(=O)NC2=O)c2ccccc21`, the inhibition is reported as 25.7% (active). For `Clc1ccccc1C(c1ccccc1)(c1ccccc1)n1ccnc1`, the inhibition was -1.8%. With `OC1(c2ccc(Cl)cc2)CCN(Cc2c[nH]c3ccccc23)CC1` the inhibition was 14.4% (active). For `Cc1cc(NC2CCCCC2)nc(-n2nc(C)cc2C)n1`, the inhibition was 6.3% (active). In the case of `NC1(C(=O)O)CCc2cc(C(=O)O)ccc21` (configuration not stated), the inhibition is reported as 11.9% (active). With `Nc1ncnc2c1nc(Br)n2C1OC2COP(=O)(O)O[C@@H]2C1O` (some centres not stated) the inhibition was 4.7% (active). `CCCc1c(-c2ccc(O)cc2)nn(-c2ccc(O)cc2)c1-c1ccc(O)cc1` was tested, and the inhibition was 68.4% (active). With `Nc1ncnc2c1nc(Sc1ccc(Cl)cc1)n2C1OC2COP(=O)(O)O[C@@H]2[C@@H]1O` (some centres not stated) the inhibition was 7.4% (active). For `CCC1(C)CC(=O)NC1=O` (configuration not stated), the inhibition was 13.4% (active). For `N[C@@H](CCC(=O)N[C@H](CSN=O)C(=O)NCC(=O)O)C(=O)O`, the inhibition was 15.7% (active). For `CC(C(=O)O)c1ccc(CC2CCCC2=O)cc1` (configuration not stated), the inhibition was 13.5% (active). With `Nc1nc(O)c2nc(Br)n(C3OC4COP(=O)(O)O[C@@H]4C3O)c2n1` (some centres not stated) the inhibition was 9.3% (active). In the case of `Nc1nc(N)c2nc(-c3ccccc3)c(N)nc2n1`, the inhibition is reported as -11.2%. In the case of `O=C(O)C1=CC(=C(c2ccc(O)c(C(=O)O)c2)c2ccc(O)c(C(=O)O)c2)C=CC1=O`, the inhibition is reported as 42.3% (active). With `O=[N+]([O-])c1cccc2c(Br)[nH]nc12` the inhibition was 47.4% (active). In the case of `NC[C@@H]1O[C@H](C23CC4CC(CC(C4)C2)C3)Cc2c1ccc(O)c2O`, the inhibition is reported as 54% (active). `CCn1cc(C(=O)O)c(=O)c2ccc(C)nc21` was tested, and the inhibition was 10.1% (active). In the case of `CCC1(O)CC2CN(CCc3c([nH]c4ccccc34)[C@@](C(=O)OC)(c3cc4c(cc3OC)N(C)C3[C@]45CCN4CC=C[C@@](CC)([C@@H](OC(C)=O)[C@]3(O)C(=O)OC)[C@H]45)C2)C1` (some centres not stated), the inhibition is reported as 18.8% (active). In the case of `C[C@H]1c2cccc(O)c2C(O)=C2C(=O)[C@]3(O)C(O)=C(C(N)=O)C(=O)[C@@H](N(C)C)[C@@H]3[C@@H](O)[C@@H]21`, the inhibition is reported as 39.9% (active). In the case of `NC(N)=Nc1nc(CSCC/C(N)=N/S(N)(=O)=O)cs1`, the inhibition is reported as 19.1% (active). `CN(C)S(=O)(=O)c1ccc2c(c1)/C(=C/c1cc3c([nH]1)CCCC3)C(=O)N2` was tested, and the inhibition was 52.1% (active). With `CN(C)CCC(c1ccccc1)c1ccccn1` (configuration not stated) the inhibition was 4.2% (active). In the case of `O=[N+]([O-])c1ccc(CSc2ncnc3c2ncn3[C@@H]2O[C@H](CO)[C@H](O)C2O)cc1` (some centres not stated), the inhibition is reported as 33.9% (active). In the case of `CC(=O)NNC(=O)N1Cc2ccccc2Oc2ccc(Cl)cc21`, the inhibition is reported as 17.2% (active). For `O=c1ccn([C@@H]2O[C@H](COP(=O)(O)OP(=O)(O)O)[C@@H](O)[C@H]2O)c(=O)[nH]1`, the inhibition was -0.8%. `CCOC(=O)C1=C(C)NC(C)=C(C(=O)OCC)C1c1c(F)c(F)c(F)c(F)c1F` showed an inhibition of -4.7%. Work on `CCCN(CCC)CCc1cccc2c1CC(=O)N2` yielded an inhibition of -8.3%. For `CNC(=O)[C@H]1O[C@@H](n2cnc3c(NCc4cccc(I)c4)ncnc32)C(O)[C@H]1O` (some centres not stated), the inhibition was 14% (active). With `O=S(=O)(c1cccc2c(Cl)cccc12)N1CCCNCC1` the inhibition was 7.1% (active). With `Nc1nc2ccc(Cl)cc2c2nc(-c3ccco3)nn12` the inhibition was 27.7% (active). In the case of `CC(N)=NCCCC[C@@H](N)C(=O)O`, the inhibition is reported as 5% (active). In the case of `CC(C)c1cccc(C(C)C)c1N1C(=O)c2ccc(O)cc2C1=O`, the inhibition is reported as -98.1%. For `COc1cccc(-c2cc(=O)c3ccccc3o2)c1N`, the inhibition was 7.6% (active). In the case of `COC(=O)[C@@H]1[C@H]2C[C@H]3c4[nH]c5ccccc5c4CCN3C[C@@H]2CC[C@@H]1O`, the inhibition is reported as -38.2%. In the case of `COc1cc(CC(=O)O)ccc1O`, the inhibition is reported as 4.4% (active). With `CO/N=C(\C(=O)N[C@@H]1C(=O)N2C(C(=O)O)=C(COC(C)=O)CS[C@H]12)c1csc(N)n1` the inhibition was 26.2% (active). For `O=C(O)CCc1ccc(NCc2cccc(Oc3ccccc3)c2)cc1`, the inhibition was 41.7% (active). For `N[C@@H](Cc1c[nH]c2ccc(O)cc12)C(=O)O`, the inhibition was 45.4% (active). With `OC[C@H]1O[C@@H](n2cnc3cncnc32)[C@H](O)[C@@H]1O` the inhibition was 17% (active). `C[C@@]1(C2CCCC2)Cc2cc(OCC(=O)O)c(Cl)c(Cl)c2C1=O` was tested, and the inhibition was 18.3% (active). `COc1ccccc1N1CCN(CCCNc2c(C)c(=O)n(C)c(=O)n2C)CC1` was tested, and the inhibition was 16.8% (active). For `Cc1cc(NC(=O)Nc2ccc3c(ccn3C)c2)sn1`, the inhibition was 13.4% (active).
